Assay outcomes deposited in PubChem BioAssay by several laboratories.
In the library only some 1.8% were active in any assay of this set; here they are far more common.
APP 5UTR inh: APP translation inhibition. SH-SY5Y APP 5'UTR-luciferase reporter, luminescence. inhibition, % at 2 µM. 0.82% of 190,000 active;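 active means inhibition above a set limit, derived from the sample mean plus 3 SD, cut at about 45% in these data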
KLF5 inh: suppresses KLF5 promoter-driven expression; DLD-1 KLF5 promoter-luciferase reporter, luminescence; inhibition, % at 5 µM; 0.23% of 290,000 active;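 active means inhibition above a per-plate limit of that plate's mean compound inhibition plus 3 SD, cut at about 60% in these data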;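 further: 0% = DMSO wells and 100% = LY294002 at 200 µM; higher means less KLF5 promoter-driven luciferase light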
BaF3 parental: parental Ba/F3 viability inhibition as JAK2V617F counter-screen; CellTiter-Glo ATP luminescence; inhibition, % at 5.6 µM; 1.1% of 220,000 active; AID 1486;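 active means inhibition above a per-campaign cutoff, the mean inhibition of all tested compounds plus 3 SD, cut at about 27% in these data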;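 further: 0% = DMSO wells and 100% = JAK Inhibitor I control wells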
Ba/F3 V617F tox: loss of viability in JAK2V617F-driven Ba/F3 cells; Ba/F3 EpoR-JAK2V617F viability, ATP luminescence; inhibition, % at 5.6 µM; 1.1% of 220,000 active; AID 1446;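 active means inhibition above the campaign mean plus 3 SD over all tested compounds, cut at about 24% in these data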;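 further: cytokine-independent growth of Ba/F3 cells driven by EpoR plus mutant JAK2; 0% = DMSO-treated cells and 100% = JAK inhibitor I control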
IEC-6 cytotox: kills IEC-6 intestinal cells in KLF5 counter-screen. IEC-6 cytotoxicity, luminescence viability. inhibition, % at 5 µM. 0.78% of 290,000 active; in the data active means inhibition above about 22%;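 further: 0% = plate median of test compound wells and 100% = cytotoxic reference compound wells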
The depositor's hits bear a star; / = no result shown.

SMILES | APP 5UTR inh | KLF5 inh | BaF3 parental | Ba/F3 V617F tox | IEC-6 cytotox
Cc1ccc(/C=C2\SC(=S)N(CCCC(=O)Nc3ccccn3)C2=O)cc1 | 55.3* | 28.9 | 0.4 | -2.3 | -0.4
O=C(O)Cc1ccc(NC(=O)Nc2ccc3c(c2)OCO3)cc1 | / | -85.0 | / | / | -0.5
COC1=C(Nc2ccc(OC)cc2)C(=O)c2ccccc2C1=O | -11.2 | -25.5 | 5.0 | -1.0 | -7.3
CN(CC1COc2ccccc2O1)C(=S)Nc1ccccc1 (stereo unspecified) | -7.7 | -23.7 | 27.5* | 1.5 | 1.1
COc1ccc(/C=C/c2cc(-c3ccc(C)cc3)o[n+]2C)cc1 | -1.1 | 50.0 | 93.4* | 101.0* | 2.4
O=C(CSc1nnc(-c2ccccc2Cl)o1)Nc1ccccn1 | -129.2 | -90.6 | 3.2 | -3.4 | 3.4
COc1ccc2nc(N=Nc3ccc(N(C)C)cc3)sc2c1 | -112.6 | -45.9 | 7.7 | 4.3 | 2.4
O=C1c2cccc3c(Cl)ccc(c23)C(=O)N1O | -6.4 | -1.6 | 5.3 | -1.6 | 21.9*
Nc1ncnc(Nc2ccccc2Cl)n1 | / | -41.1 | -1.4 | -1.7 | 2.7
Cc1cccn2cc(-c3cc4ccccc4oc3=O)nc12 | -84.5 | -30.7 | 89.8* | -2.3 | 3.4
CCCNc1nc2c(c(=O)n(C)c(=O)n2C)n1Cc1ccc(F)cc1 | -6.1 | -11.0 | 36.4* | 21.6 | 6.5
O=C(CNS(=O)(=O)c1ccccc1)Nc1ccc(C(F)(F)F)cc1 | 68.5* | -57.3 | 2.8 | -2.5 | -3.0
O=c1c2cccc3c2c(nn1CN1CCOCC1)-c1ccccc1-3 | 11.1 | -19.1 | 27.7* | 6.3 | 12.8
COc1cc(/C=C2\CCC/C(=C\c3ccc(O)c(OC)c3)C2=O)ccc1O | / | -25.2 | / | / | 8.3
O=C(Cc1ccccc1)Nc1cccc(N2C(=O)C=CC2=O)c1 | 66.7* | -5.5 | 3.6 | -0.9 | 0.5
O=C(NC1CCCCCCC1)c1cc(COc2ccc3ncccc3c2)on1 | 3.9 | -9.4 | 39.1* | 6.7 | 2.3
O=C(CCN1N=C(c2ccccc2)CCC1=O)NCC1CCCO1 (stereo unspecified) | / | -21.4 | / | / | 2.1
COc1ccc(Oc2cccc(Cl)c2CNC(=O)CCCC(=O)O)cc1 | / | 7.8 | 1.8 | -3.2 | -3.1
O=C(O)c1ccc(Cl)c(NCc2cccs2)c1 | / | -12.9 | / | / | -5.5
Fc1cc(F)cc(NC(=S)N2CCN(c3ncccn3)CC2)c1 | 4.7 | -1.3 | 27.2* | 35.9* | 3.4
CN(C)CCCN(Cc1cc2cc3c(cc2[nH]c1=O)OCO3)C(=S)Nc1cccc(Cl)c1 | 2.6 | -23.7 | 46.5* | 35.6* | -0.4
CC[N+](CC)(CC#Cc1ccccc1)CC#Cc1ccccc1 | / | -18.5 | 66.8* | 89.3* | 3.3
COc1ccc(N2CCOCC2)c(NC(=O)c2ccc3c(c2)OCO3)c1 | / | -37.2 | / | / | 1.8
O=C(Oc1c(CN2CCOCC2)cc(Cl)c2cccnc12)c1ccccc1 | 52.6* | -15.4 | -0.3 | -2.8 | 25.7*
Cc1cccc(C)c1NC(=O)N1CCC(C(=O)c2ccc(F)cc2)CC1 | / | 6.8 | / | / | 1.4
SMILES | APP 5UTR inh | KLF5 inh | BaF3 parental | Ba/F3 V617F tox | IEC-6 cytotox
O=C(C[N+]1(CC#Cc2ccccc2)CCCCC1)c1ccc(Cl)cc1 | -2.2 | -9.6 | 37.6* | -0.1 | 9.0
Oc1ccc(-c2csc(-c3cccnc3)n2)cc1O | / | -110.2 | 37.1* | 40.8* | 15.9
Fc1ccccc1Cc1noc(CN2CCC(OCc3cccnc3)CC2)n1 | -23.7 | -11.1 | 4.6 | 1.0 | -4.4
O=C(OCCN1C(=O)c2cccc3c(N4CCOCC4)ccc(c23)C1=O)c1ccc(Cl)cc1Cl | 94.1* | -11.3 | 0.1 | -3.2 | -3.4
CCOC(=O)CSc1nc2ccc(N3CCOCC3)cc2c(=O)n1Cc1ccccc1 | 77.8* | -17.1 | 6.4 | -0.2 | 0.8
CCOC(=O)c1ccc(CNC(=O)c2cc(C(C)(C)C)oc2C)o1 | 13.3 | 1.2 | 3.7 | -1.9 | 5.0
O=C(Nc1cccc(/C=C/c2ccccn2)c1)c1cc(Cl)ccn1 | / | -110.2 | / | / | 2.2
CN(C)c1ccc(NC(=O)C2CCCN(S(=O)(=O)c3ccccc3)C2)cc1 (stereo unspecified) | -36.1 | -5.7 | -0.1 | -1.1 | -4.3
O=C(CSc1nnc(NC(=O)c2ccccc2[N+](=O)[O-])s1)NCc1ccco1 | / | -29.4 | / | / | -0.5
COc1ccc(NC(=S)N2CCN(c3ncccn3)CC2)cc1 | 8.2 | -26.8 | 3.4 | 0.3 | -0.7
CN(C)c1ccc(-c2n(C)c3ccccc3[n+]2C)cc1 | / | -38.3 | 71.0* | 91.2* | 9.5
O=Cc1ccc(OCc2nnsc2Cl)cc1 | 14.0 | -3.1 | 1.2 | 3.4 | -0.3
COc1cccc(N2CCN(C(=O)c3[nH]c(C)c(C(C)=O)c3C)CC2)c1 | 29.2 | 41.0 | 35.2* | 20.9 | 16.5
O=C(N/N=C/c1c(Cl)cccc1Cl)c1n[nH]c2c1CCCC2 | -45.8 | -101.6 | 3.5 | -0.4 | -3.3
COc1ccc2ccccc2c1/C=N/NC(=S)Nc1cc(S(=O)(=O)N2CCOCC2)ccc1N1CCOCC1 | 3.2 | -22.0 | 3.3 | -0.6 | 3.4
COC(=O)C1=NN(c2ccc(Cl)cc2)C2C(=O)N(c3ccccc3OC)C(=O)C12 (stereo unspecified) | -10.2 | 5.4 | 5.7 | 3.4 | 10.9
O=C(NCC1CCCO1)C(c1ccncc1)N(Cc1cccs1)C(=O)Cn1nnc(-c2ccc(F)cc2)n1 (stereo unspecified) | 48.0* | -9.6 | -1.0 | -3.9 | -2.9
COc1ccccc1CN(C(=O)CNC(=O)c1ccco1)C(C(=O)NCC1CCCO1)c1ccccc1 (stereo unspecified) | / | -42.9 | / | / | -2.6
Cn1ncc(Cl)c1C(=O)Nc1nc2ccc(Cl)cc2s1 | -98.9 | -22.3 | 36.9* | -2.6 | -0.2
Nc1ccc(C(=O)OCC(=O)N2c3ccccc3Sc3ccccc32)cc1[N+](=O)[O-] | -18.2 | -15.7 | 1.8 | -1.6 | -2.4
CN1c2ccccc2N(C)C1c1ccc2c(c1)OCO2 | -23.8 | -42.8 | 60.6* | 70.7* | 2.5
CC(C)C(=O)NCCCc1ccccc1 | 1.4 | -4.3 | 0.9 | 0.5 | 4.3
O=C(/C=C/c1ccco1)Oc1cc(Br)cc(/C=N/NC(=O)c2ccccc2O)c1 | 63.7* | -4.9 | 0.1 | -4.0 | 0.8
COCCNc1nc2c(c(=O)n(C)c(=O)n2C)n1Cc1cccc(C(F)(F)F)c1 | -0.7 | -58.5 | 59.7* | 59.1* | -5.6
CC1Cc2ccccc2N1C1=NS(=O)(=O)c2ccccc21 (stereo unspecified) | -15.3 | -16.7 | 5.2 | -3.7 | 4.2
Cn1c(-c2ccc3ccccc3n2)[n+](C)c2ccccc21 | / | 7.9 | 63.3* | 89.0* | 3.5
COc1ccc(-c2nc(N)ncc2Oc2ccccc2Br)c(O)c1 | -3.1 | -22.0 | 2.4 | -2.1 | 0.3
CC1(C)N=C(N)NC(Nc2ccccc2)=N1 | 3.2 | 5.5 | 98.5* | 94.3* | 5.2
Cc1nnc2n1CCCCC2 | / | -6.4 | -10.0 | 1.8 | 2.8
Cc1ccc(NC(=O)CCSCCc2ccccn2)cc1 | -9.8 | -28.7 | -0.3 | -0.7 | -5.1
